Measurements as given in PubChem BioAssay.
The source made the active and inactive calls.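 The calls were made as follows, unless noted: active = primary screen active and over 50% activation in each of two duplicate runs; inactive = the rest.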

System: TRPC4 beta (transient receptor potential cation channel C4), mouse
Assay: TRPC4 cation channel opening, retest – cell-based, Fluo4 calcium, HEK293 TRPC4beta/mu-opioid, duplicates, 10 µM, confirmation (AID 2426;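 active = fluorescence ratio normalized to control raised more than 50% in primary screen plus both repeat runs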;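 as to activation: percent rise of integrated ratio over buffer wells lacking compound which define 0%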)
Conditions: Fluo4 calcium fluorescence, at 10 µM; active compounds read high

Compound | outcome | activation
COc1ccc(NS(=O)(=O)c2cccc(C(=O)N3CCN(Cc4cc(OC)ccc4OC)CC3)c2)cc1 | inactive | –
Cc1ccc(C(=O)c2no[n+]([O-])c2C(=O)c2ccc(C)cc2)cc1 | inactive | –
O=C(NC1CCCC1)c1cc2ccccc2o1 | inactive | –
COc1ccc(-n2cc(CNCc3cccnc3)c(-c3cccc(F)c3)n2)cc1 | – | 84% (active)
CN1CCCN(Cc2cccc3ccccc23)CC1 | inactive | –

System: transient receptor potential cation channel C4 beta (TRPC4), mouse
Assay: TRPC4 cation channel opening, second retest – cell-based, second round, Fluo4, HEK293 TRPC4beta/mu-opioid, 1 µM, confirmation (AID 2461)
Conditions: Fluo4 calcium fluorescence, at 1 µM; active compounds read high

Compound | outcome
CC(C)C(=O)N1CCN(c2nc(-c3ccccc3)c3c(c2C#N)CCCC3)CC1 | inactive
CC(=O)n1cc([C@@H]2C=C(C(=O)NCc3ccccc3)O[C@H](OCc3ccc(CO)cc3)C2)c2ccccc21 | inactive
CCN1CCN(c2nc(N)c([N+](=O)[O-])c(Nc3ccc(C)c(C)c3)n2)CC1 | inactive
CN1/C(=C\C=[N+](C)c2ccccc2)C(C)(C)c2ccccc21 | inactive
COc1cc(NC(=O)C(C)Oc2ccccc2)cc(OC)c1 (stereo not drawn) | inactive
CCCCc1ccc(NC(=O)CSc2nnc(C)c(=O)n2N)cc1 | inactive
O=C(COc1ccc(Br)cc1Cl)c1ccc[nH]1 | inactive
Clc1cc(/C=N\NC2=NCCN2)cc(Cl)n1 | inactive
Cc1cc(OCC(=O)N2CCCC2)cc(C)c1Cl | inactive
CCOC(=O)CC(NS(=O)(=O)c1ccc(OC)c(C)c1)c1cccc([N+](=O)[O-])c1 (stereo not drawn) | inactive
O=C(COc1coc(CN2CCN(c3ccccc3F)CC2)cc1=O)Nc1ccccc1 | inactive
CN(C)CCCNC(=O)/C=C/c1ccc(OCc2c(F)cccc2Cl)cc1 | inactive
CC(C)c1cccc(OCCCCN(C)C)c1 | inactive
CNc1oc(-c2ccccc2Cl)nc1P(=O)(c1ccccc1)c1ccccc1 | inactive
Cc1ccc(C(=O)C[n+]2cccc3cc(C)ccc32)cc1 | inactive
CCCN1CCN(C(=S)NCc2ccc(Cl)cc2)CC1 | inactive
CC(=O)Nc1nc(-c2ccc3c(c2)CCN3C(=O)C2CC2)c(C)s1 | inactive
COC(=O)c1ccccc1NC(=O)CCC(=O)N1CC(C)Oc2ccc(C)cc21 (stereo not drawn) | inactive
CN1CCN(S(=O)(=O)c2ccc(Br)c3ccccc23)CC1 | inactive
CC(C)(C)C(=O)NCCCc1nc2ccccc2n1CCCOc1ccc(Cl)cc1 | inactive

Compound | outcome
CCN(CC)c1ccc(CNc2nc3ccccc3n2CCN2CCCCC2)cc1 | inactive
O=[N+]([O-])c1ccc(S(=O)(=O)NCCCc2ccccc2)cc1 | inactive
CC(=O)c1ccc(OCC(O)CN2CCN(S(=O)(=O)c3c(C)cc(C)cc3C)CC2)cc1 (stereo not drawn) | inactive
CC(=O)c1ccc(N2CCN(c3ccc(S(=O)(=O)NCCCN(C)C)cc3[N+](=O)[O-])CC2)cc1 | inactive
C=CCn1c(SCCN2CCCCC2)nc2c1c(=O)[nH]c(=O)n2C | inactive
CCCN(C(=O)COC(=O)C12CCC(=O)N1c1ccccc1S2)c1c(N)n(Cc2ccccc2)c(=O)[nH]c1=O (stereo not drawn) | inactive
Cc1cc(C(=O)CN2C(=O)C(=O)N(CC(C)C)C2=O)c(C)n1-c1ccccc1F | inactive
C/C(=N\NC(=O)COc1ccc(C)cc1C(C)C)c1ccc(-n2ccnc2)cc1 | inactive
COc1cc(/C=C2\C(=O)ON=C2c2ccccc2)cc(Cl)c1O | inactive
CN(CC(=O)Nc1ccc(F)cc1)C(=O)COC(=O)C1CCN(c2ccc(C(F)(F)F)cn2)CC1 | inactive
CCCN(CCC)CCCNC(=O)c1cc2c(=O)n(C)c3ccccc3c2n1C | inactive
COc1ccccc1CC(=O)N1CCN(S(=O)(=O)c2ccccc2)CC1 | inactive
O=C(COc1ccccc1)NC1CCCCCCC1 | inactive
O=C(CC1C(=O)NCCN1C(=O)Nc1ccccc1)Nc1cc(Cl)cc(Cl)c1 (stereo not drawn) | inactive
COc1ccc(NS(=O)(=O)c2cccc(C(=O)N3CCN(Cc4cc(OC)ccc4OC)CC3)c2)cc1 | inactive
Cc1ccc(C(=O)c2no[n+]([O-])c2C(=O)c2ccc(C)cc2)cc1 | inactive
O=C(NC1CCCC1)c1cc2ccccc2o1 | inactive
COc1ccc(-n2cc(CNCc3cccnc3)c(-c3cccc(F)c3)n2)cc1 | inactive
CN1CCCN(Cc2cccc3ccccc23)CC1 | inactive

System: TRPC4 (transient receptor potential cation channel C4 beta), mouse
Assay: potentiation of DAMGO EC20 TRPC4 response – cell-based, second round, Fluo-4, HEK293 TRPC4beta/mu-opioid, 1 µM, confirmation (AID 2554;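 active = primary screen hit whose fluorescence ratio, in both repeats, exceeds the weak agonist control mean by 3 SD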)
Conditions: DAMGO EC20, Fluo-4 calcium flux, at 1 µM; active compounds read high

Compound | outcome | potentiation
CC(C)C(=O)N1CCN(c2nc(-c3ccccc3)c3c(c2C#N)CCCC3)CC1 | inactive | –
CC(=O)n1cc([C@@H]2C=C(C(=O)NCc3ccccc3)O[C@H](OCc3ccc(CO)cc3)C2)c2ccccc21 | inactive | –
CCN1CCN(c2nc(N)c([N+](=O)[O-])c(Nc3ccc(C)c(C)c3)n2)CC1 | inactive | –
CN1/C(=C\C=[N+](C)c2ccccc2)C(C)(C)c2ccccc21 | inactive | –
COc1cc(NC(=O)C(C)Oc2ccccc2)cc(OC)c1 (stereo not drawn) | inactive | –
CCCCc1ccc(NC(=O)CSc2nnc(C)c(=O)n2N)cc1 | inactive | –
O=C(COc1ccc(Br)cc1Cl)c1ccc[nH]1 | inactive | –
Clc1cc(/C=N\NC2=NCCN2)cc(Cl)n1 | inactive | –
Cc1cc(OCC(=O)N2CCCC2)cc(C)c1Cl | inactive | –
CCOC(=O)CC(NS(=O)(=O)c1ccc(OC)c(C)c1)c1cccc([N+](=O)[O-])c1 (stereo not drawn) | inactive | –
O=C(COc1coc(CN2CCN(c3ccccc3F)CC2)cc1=O)Nc1ccccc1 | inactive | –
CN(C)CCCNC(=O)/C=C/c1ccc(OCc2c(F)cccc2Cl)cc1 | inactive | –
CC(C)c1cccc(OCCCCN(C)C)c1 | – | 9% (active)
CNc1oc(-c2ccccc2Cl)nc1P(=O)(c1ccccc1)c1ccccc1 | inactive | –
Cc1ccc(C(=O)C[n+]2cccc3cc(C)ccc32)cc1 | inactive | –
CCCN1CCN(C(=S)NCc2ccc(Cl)cc2)CC1 | inactive | –
CC(=O)Nc1nc(-c2ccc3c(c2)CCN3C(=O)C2CC2)c(C)s1 | inactive | –
COC(=O)c1ccccc1NC(=O)CCC(=O)N1CC(C)Oc2ccc(C)cc21 (stereo not drawn) | inactive | –
CN1CCN(S(=O)(=O)c2ccc(Br)c3ccccc23)CC1 | inactive | –
CC(C)(C)C(=O)NCCCc1nc2ccccc2n1CCCOc1ccc(Cl)cc1 | inactive | –

Compound | outcome | potentiation
CCN(CC)c1ccc(CNc2nc3ccccc3n2CCN2CCCCC2)cc1 | inactive | –
O=[N+]([O-])c1ccc(S(=O)(=O)NCCCc2ccccc2)cc1 | inactive | –
CC(=O)c1ccc(OCC(O)CN2CCN(S(=O)(=O)c3c(C)cc(C)cc3C)CC2)cc1 (stereo not drawn) | – | 20% (active)
CC(=O)c1ccc(N2CCN(c3ccc(S(=O)(=O)NCCCN(C)C)cc3[N+](=O)[O-])CC2)cc1 | – | 12% (active)
C=CCn1c(SCCN2CCCCC2)nc2c1c(=O)[nH]c(=O)n2C | – | 27% (active)
CCCN(C(=O)COC(=O)C12CCC(=O)N1c1ccccc1S2)c1c(N)n(Cc2ccccc2)c(=O)[nH]c1=O (stereo not drawn) | inactive | –
Cc1cc(C(=O)CN2C(=O)C(=O)N(CC(C)C)C2=O)c(C)n1-c1ccccc1F | inactive | –
C/C(=N\NC(=O)COc1ccc(C)cc1C(C)C)c1ccc(-n2ccnc2)cc1 | inactive | –
COc1cc(/C=C2\C(=O)ON=C2c2ccccc2)cc(Cl)c1O | inactive | –
CN(CC(=O)Nc1ccc(F)cc1)C(=O)COC(=O)C1CCN(c2ccc(C(F)(F)F)cn2)CC1 | inactive | –
CCCN(CCC)CCCNC(=O)c1cc2c(=O)n(C)c3ccccc3c2n1C | – | 23% (active)
COc1ccccc1CC(=O)N1CCN(S(=O)(=O)c2ccccc2)CC1 | inactive | –
O=C(COc1ccccc1)NC1CCCCCCC1 | – | 9% (active)
O=C(CC1C(=O)NCCN1C(=O)Nc1ccccc1)Nc1cc(Cl)cc(Cl)c1 (stereo not drawn) | inactive | –
COc1ccc(NS(=O)(=O)c2cccc(C(=O)N3CCN(Cc4cc(OC)ccc4OC)CC3)c2)cc1 | inactive | –
Cc1ccc(C(=O)c2no[n+]([O-])c2C(=O)c2ccc(C)cc2)cc1 | – | 23% (active)
O=C(NC1CCCC1)c1cc2ccccc2o1 | inactive | –
COc1ccc(-n2cc(CNCc3cccnc3)c(-c3cccc(F)c3)n2)cc1 | inactive | –
CN1CCCN(Cc2cccc3ccccc23)CC1 | – | 34% (active)
